From PubChem BioAssay
This is a sample that favours compounds with a hit; in the whole collection about 8.3% have one here.
HCV inh: inhibitors of hepatitis C virus infection | Huh7.5.1 HCVcc-Cre infection, luciferase reporter, 44 h | Potency, µM (doses to about 41.8 µM), for the others: top-dose activity change, negative = inhibition, actives largely listed as inhibitors | 340,000 tested, 3.4% active; further: potency means the concentration at half of the fitted maximal effect
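Reporter virus HCVcc-Cre (~0.5 moi) infects cells exposed to compound; seeding density 1,000 cells/well with 4 h settling beforehand. Luminescence, 15 sec read, taken 44 h post-infection following a 15 min RT substrate incubation.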
FMDV antiviral: foot and mouth disease virus antiviral activity | 410,000 tested, 1.2% active | Potency, µM (titrated, usually from 57.9 µM), without a hit: at the top dose activity change, negative = inhibition, actives largely listed as inhibitors | FMDV antiviral cell-based qHTS | AID 1159524; calls by dose curve; tested in HEK293T cells; further: read-out not given here; potency means the concentration at half of the fitted maximal effect; nearly all actives have a fitted effect of over 45% in size
MARV entry inh: Marburg virus entry inhibition; Marburg virus pseudotyped entry inhibition, cell reporter; Potency, µM (highest dose often 37.8 µM), for inactives: at the highest dose activity change, negative = inhibition, hits mostly inhibitors; 300,000 tested, 1.8% active; calls by dose curve; tested in HEK293 cells; further: potency means the concentration at half of the fitted maximal effect
FBPA Giardia inh: blocks Giardia fructose-bisphosphate aldolase activity; 290,000 tested, 0.71% active; AID 2451; A8B2U2; Potency, µM (top dose mostly 59.6 µM), inactives show at the top dose activity, negative = inhibition, actives largely listed as inhibitors; purified Giardia FBPA; further: potency means the concentration at half of the fitted maximal effect; nearly all actives have a fitted effect of over 55% in size
Target sequence (A8B2U2 whole entry, looked up): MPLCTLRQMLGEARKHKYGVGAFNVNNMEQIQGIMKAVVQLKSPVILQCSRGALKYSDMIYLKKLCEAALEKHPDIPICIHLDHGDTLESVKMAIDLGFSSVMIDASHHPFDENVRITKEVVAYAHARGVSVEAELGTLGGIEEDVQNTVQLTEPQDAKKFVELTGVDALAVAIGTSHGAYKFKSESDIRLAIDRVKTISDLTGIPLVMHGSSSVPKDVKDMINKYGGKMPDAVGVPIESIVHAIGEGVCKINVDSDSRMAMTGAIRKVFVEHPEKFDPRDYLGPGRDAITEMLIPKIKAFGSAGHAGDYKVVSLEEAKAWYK
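Giardia FBPA (40 nM reagent) was preincubated 10 min at RT with compound (up to 57.5 uM final), then substrate plus GAPDH/TPI/NAD/arsenate coupling system with diaphorase/resazurin was added; resorufin fluorescence (525/598 nm) was read after 20 min.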
HCMV antiviral: blocks human cytomegalovirus replication | HFF cells, HCMV-luciferase reporter, 72 h; active compounds read low | activity change, negative = inhibition, % at 57.5 µM | 410,000 tested, 4.5% active | AID 1259415; in the data active means activity change below about -60%; inconclusive means no clear call, values can overlap the other calls; inactive means above about -39%
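Luciferase read-out from HCMV-luciferase-infected HFFs (MOI 1 PFU/cell) 72 h post infection at 37C; compounds added after 16 h cell attachment; activity normalized between buffer-only basal and Salinomycin (10uM) inhibitor controls.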
Lassa entry inh: blocks Lassa virus binding to or entry into cells; Potency, µM (top dose mostly 37.9 µM), without a hit: at the top dose activity change, negative = inhibition, usual class: inhibitors; 300,000 tested, 1.2% active; Lassa virus pseudotype entry inhibition, cell reporter; calls by dose curve; tested in HEK293 cells; further: potency means the concentration at half of the fitted maximal effect; nearly all actives have a fitted effect of over 50% in size
* marks the source's active call; other numbers are inactive results; [ ] = dose if it differs, or a comment. Unless noted, the call rests on the fitted dose curve; in most records, active means well fitted curve in the direction sought with a large enough effect; inconclusive means small, poorly fitted or top-dose-only effect, or another doubt; inactive means no such curve, though single readings can be large; an effect the other way counts as inactive or inconclusive. On the % scale 0 is the no-effect control and ±100 the full control effect.

For CC(C)N(c1ccccc1)c1ccc(NC(=S)NCCN(C)C)cc1 the results were HCV inh inconclusive, FMDV antiviral inconclusive, MARV entry inh 11µM*, FBPA Giardia inh 0%, HCMV antiviral -26 and Lassa entry inh inconclusive.
COc1ccc(Cn2c(SCC#N)nc3ccc(N4CCOCC4)cc3c2=O)cc1 was read as HCV inh 5µM*, FMDV antiviral 58%, MARV entry inh -14%[46.1 µM], FBPA Giardia inh inconclusive, HCMV antiviral 69 and Lassa entry inh -16%.
`Cc1ccc(NC(=S)Nc2ccccn2)c(C)c1` gave HCV inh inconclusive, FMDV antiviral 30%, MARV entry inh 4µM*, FBPA Giardia inh -5%, HCMV antiviral -21 and Lassa entry inh inconclusive.
For CCOC(=O)C1=C(C)N(CCCC(=O)O)C(=O)NC1c1ccccc1OS(=O)(=O)c1ccc([N+](=O)[O-])cc1 (stereo not drawn) the results were HCV inh 16%, FMDV antiviral -1% and HCMV antiviral -100*.
Screening Cc1snc(SCc2ccc(Cl)cc2)c1C#N returned HCV inh -26%, FMDV antiviral 20%, FBPA Giardia inh -10% and HCMV antiviral -100*.
Screening CS(=O)(=O)N1CCN(c2ccccc2NC(=O)CSc2ccc(Cl)cc2)CC1 returned HCV inh inconclusive, FMDV antiviral inconclusive, MARV entry inh inconclusive, FBPA Giardia inh -3%, HCMV antiviral -11 and Lassa entry inh -20%.
For c1ccn(-c2ncnc3sc4c(c23)CCCC4)c1 the results were HCV inh -11%, FMDV antiviral inconclusive, MARV entry inh 28%, FBPA Giardia inh 10%, HCMV antiviral inconclusive and Lassa entry inh -2%.
`CC(=O)OC1CC(OC(C)=O)[C@]2(C)C(CC(OC(C)=O)[C@]3(C)C2CC[C@@]2(C)C(c4ccoc4)C[C@H]4O[C@]432)C1(C)C` (stereo partly drawn) gave FMDV antiviral 19% and FBPA Giardia inh 2%.
For CCOc1ccc(Nc2nc(N)c3ccccc3n2)cc1 the results were HCV inh 2%, FMDV antiviral 8.9µM*, MARV entry inh 4.5µM*, FBPA Giardia inh inconclusive, HCMV antiviral -2 and Lassa entry inh inconclusive.
Screening N=c1c(-c2nc3ccccc3[nH]2)cc(C(=O)c2ccco2)nn1-c1ccccc1 returned HCV inh 7.9µM*, FMDV antiviral -24%, MARV entry inh inconclusive, FBPA Giardia inh inconclusive, HCMV antiviral inconclusive and Lassa entry inh -8%.
`C[C@H]1COc2cccc(NCCO)c2S(=O)(=O)N1` gave HCMV antiviral 3 and Lassa entry inh 6%[46.1 µM].
Screening COc1ccc(C2/C=C\CN(S(=O)(=O)CC34CCC(CC3=O)C4(C)C)CC(=O)N2Cc2ccc(F)cc2)cc1 (stereo not drawn) returned FBPA Giardia inh 0%.
For CCCOc1ccc(-c2cccc(NS(=O)(=O)c3cc(OC)ccc3OC)c2)nn1 the results were FMDV antiviral 14%, HCMV antiviral -8 and Lassa entry inh 0%[46.1 µM].
For Cc1cc2nc3c(=O)n(C)c(=O)n(C)c3nc2cc1N=CN(C)C the results were FMDV antiviral 4%, MARV entry inh -15%[46.1 µM], HCMV antiviral 2 and Lassa entry inh -1%[46.1 µM].
O=C(Nc1nc2c(s1)CCCC2)C1COc2ccccc2O1 (stereo not drawn) was read as HCV inh inconclusive, FMDV antiviral -23%, MARV entry inh inconclusive, FBPA Giardia inh -1%, HCMV antiviral -15 and Lassa entry inh 5.8µM*.
COCc1c(C(=O)N2CCN(C)CC2)cnn1-c1ncc2c(n1)-c1ccccc1CCC2 was read as FMDV antiviral -10%.
Screening COc1cc(C)c(CN2CCC(Cc3ccccc3)CC2)cc1C returned HCV inh 13µM*, FMDV antiviral inconclusive, FBPA Giardia inh inconclusive and HCMV antiviral inconclusive.
COc1ccc(OC)c(Nc2cc(C)c3ccccc3n2)c1 was read as HCV inh -9%, FMDV antiviral -3%, FBPA Giardia inh 4% and HCMV antiviral -4.
CCOC(=O)C1=C(C)Nc2ccccc2N/C1=N\S(=O)(=O)c1ccc(Cl)cc1 was read as HCV inh 8%, FMDV antiviral inconclusive and HCMV antiviral -35.
Screening COc1ccc(S(=O)(=O)NCc2ccco2)c2ccccc12 returned HCV inh 3%, MARV entry inh 3%, FBPA Giardia inh -7%, HCMV antiviral -66* and Lassa entry inh 15%.
`Fc1cccc(/C=N/Nc2ccc3ccccc3n2)c1` gave HCV inh -12%, FMDV antiviral -58%, MARV entry inh 6.3µM*, FBPA Giardia inh -12%, HCMV antiviral 2 and Lassa entry inh inconclusive.
For CC(Sc1nc2c([nH]c3ccccc32)c(=O)n1-c1ccccc1)c1ccccc1 (stereo not drawn) the results were FMDV antiviral -25%, HCMV antiviral -83* and Lassa entry inh inconclusive.
COCCN(CCOC)c1nc(C)nc2c1nc(-c1ccccc1)n2CCN1CCCC1 was read as FBPA Giardia inh 5%.
For O=C(NCCc1nnc2n1CCN(Cc1ccccn1)CC2)c1ccc(F)cc1 the results were FMDV antiviral -1%.
CC(C)OCCCN1C(=O)c2[nH]nc(-c3ccccc3O)c2C1c1ccccc1F (stereo not drawn) was read as FMDV antiviral 0%, MARV entry inh inconclusive, HCMV antiviral -12 and Lassa entry inh inconclusive.
Screening O=C1OCc2cc(-c3ccccc3F)ccc21 returned HCMV antiviral -11.
`Oc1ccc(/C=C/c2cc(O)cc(O)c2)cc1` gave HCV inh -7%[8.37 µM], FMDV antiviral inconclusive, MARV entry inh 3.2µM*, FBPA Giardia inh 2%, HCMV antiviral 64 and Lassa entry inh 7.3µM*.
`Cn1cnc([N+](=O)[O-])c1Oc1cccc(O)c1` gave HCV inh -3%, FMDV antiviral 40µM*, MARV entry inh -4%, FBPA Giardia inh 6%, HCMV antiviral -16 and Lassa entry inh -21%.
For CC12CCC=CC1C(c1cccc([N+](=O)[O-])c1)N(Cc1ccccc1)C2=O (stereo not drawn) the results were FBPA Giardia inh 8%.
Screening CC(C#N)Sc1ccc(S(=O)(=O)N2CCCCC2)cn1 (stereo not drawn) returned HCV inh 6%, FMDV antiviral inconclusive and HCMV antiviral 0.
